According to PubChem BioAssay:
Active and inactive are the calls of the source.

Tests used:
[1] = tested on: PRMT1 (protein arginine N-methyltransferase 1); assay: small molecules binding arginine methyltransferase PRMT1 – biochemical, small-molecule microarray, 635 nm fluorescence, primary screen (AID 1088); conditions: higher = more signal;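 further: binding of Prmt1 protein to compounds spotted on small-molecule microarray slides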
[2] = growth effects on S. cerevisiae YJM789 – YJM789 clinical isolate, OD600, 24 h, basal, primary screen (AID 1089); conditions: higher = more signal, called active from +8 up or from −8 down;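 further: growth of clinical yeast isolate S. cerevisiae YJM 789 seeded 1000 cells per well; test concentration not given here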
[3] = S. pombe growth modifiers, basal conditions – strain 972, OD600, 24 h, no modulator, primary screen (AID 1090);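 further: basal condition with compound alone and no growth modifier present; test concentration not given here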; conditions: S. pombe 972 growth, higher = more signal, called active from +8 up or from −8 down
[4] = budding yeast growth modifiers under rapamycin – strain BY4716, OD600, 96 h, primary screen (AID 1091); further: test concentration not given here; conditions: S. cerevisiae BY4716 + rapamycin, higher = more signal, called active from +8 up or from −8 down
[5] = molecular target: Torsin-1A-interacting protein 2 (Homo sapiens) (UniProt Q8NFQ8); assay: small molecules binding lysate-expressed LULL1 – cell lysate, human LULL1 lysate, 635/667 nm fluorescence, primary screen (AID 1092); conditions: small-molecule microarray, hLULL1 lysate binding, 635 nm fluorescence; higher = more signal;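 further: probe is lysate of COS7 cells overexpressing human LULL1; score merges per-feature 667 nm fluorescence with signal-to-noise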
Chain of Torsin-1A-interacting protein 2 (Homo sapiens) (Q8NFQ8 whole entry, looked up): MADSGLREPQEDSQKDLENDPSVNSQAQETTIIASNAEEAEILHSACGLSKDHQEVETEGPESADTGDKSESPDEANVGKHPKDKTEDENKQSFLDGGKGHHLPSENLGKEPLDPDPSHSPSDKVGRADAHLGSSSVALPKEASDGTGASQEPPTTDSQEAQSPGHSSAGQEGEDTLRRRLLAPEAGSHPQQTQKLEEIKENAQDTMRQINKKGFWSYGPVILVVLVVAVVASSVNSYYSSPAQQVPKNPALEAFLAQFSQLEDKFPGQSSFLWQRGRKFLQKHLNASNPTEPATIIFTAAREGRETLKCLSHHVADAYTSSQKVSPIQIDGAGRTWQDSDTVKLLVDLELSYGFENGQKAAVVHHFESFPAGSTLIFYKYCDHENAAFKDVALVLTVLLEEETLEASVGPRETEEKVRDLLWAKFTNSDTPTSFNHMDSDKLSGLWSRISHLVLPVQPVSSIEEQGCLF

[6] = optical density change of DRC41 E. coli – strain DRC41, OD650, 24 h, E. coli filamentation project, primary screen (AID 1093);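 further: MC1000 strain lacking acrAB efflux and sulA so SOS filamentation is blocked; test concentration not given here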; conditions: E. coli DRC41 growth, higher = more signal, called active from +8 up or from −8 down
[7] = probe aLefty2 binding to arrayed compounds – biochemical, biotinylated probe, 635/667 nm fluorescence, primary screen (AID 1094); conditions: small-molecule microarray, higher = more signal;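 further: score merges spot fluorescence near 667 nm with spot signal-to-noise ratio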
[8] = tested on: Noggin (protein binding on small-molecule microarray); assay: small molecules binding Noggin protein – biochemical, 635/667 nm fluorescence, primary screen (AID 1095); conditions: 635 nm fluorescence, higher = more signal;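 further: score merges 667 nm feature fluorescence with signal to noise over triplicate slides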
[9] = molecular target: Neurogenic locus notch homolog protein 3 (Homo sapiens) (UniProt Q9UM47); assay: small molecules binding NOTCH3 protein – biochemical, 635/667 nm fluorescence, primary screen (AID 1096); conditions: small-molecule microarray, 635 nm fluorescence, higher = more signal
Chain of Neurogenic locus notch homolog protein 3 (Homo sapiens) (Q9UM47 whole entry, looked up): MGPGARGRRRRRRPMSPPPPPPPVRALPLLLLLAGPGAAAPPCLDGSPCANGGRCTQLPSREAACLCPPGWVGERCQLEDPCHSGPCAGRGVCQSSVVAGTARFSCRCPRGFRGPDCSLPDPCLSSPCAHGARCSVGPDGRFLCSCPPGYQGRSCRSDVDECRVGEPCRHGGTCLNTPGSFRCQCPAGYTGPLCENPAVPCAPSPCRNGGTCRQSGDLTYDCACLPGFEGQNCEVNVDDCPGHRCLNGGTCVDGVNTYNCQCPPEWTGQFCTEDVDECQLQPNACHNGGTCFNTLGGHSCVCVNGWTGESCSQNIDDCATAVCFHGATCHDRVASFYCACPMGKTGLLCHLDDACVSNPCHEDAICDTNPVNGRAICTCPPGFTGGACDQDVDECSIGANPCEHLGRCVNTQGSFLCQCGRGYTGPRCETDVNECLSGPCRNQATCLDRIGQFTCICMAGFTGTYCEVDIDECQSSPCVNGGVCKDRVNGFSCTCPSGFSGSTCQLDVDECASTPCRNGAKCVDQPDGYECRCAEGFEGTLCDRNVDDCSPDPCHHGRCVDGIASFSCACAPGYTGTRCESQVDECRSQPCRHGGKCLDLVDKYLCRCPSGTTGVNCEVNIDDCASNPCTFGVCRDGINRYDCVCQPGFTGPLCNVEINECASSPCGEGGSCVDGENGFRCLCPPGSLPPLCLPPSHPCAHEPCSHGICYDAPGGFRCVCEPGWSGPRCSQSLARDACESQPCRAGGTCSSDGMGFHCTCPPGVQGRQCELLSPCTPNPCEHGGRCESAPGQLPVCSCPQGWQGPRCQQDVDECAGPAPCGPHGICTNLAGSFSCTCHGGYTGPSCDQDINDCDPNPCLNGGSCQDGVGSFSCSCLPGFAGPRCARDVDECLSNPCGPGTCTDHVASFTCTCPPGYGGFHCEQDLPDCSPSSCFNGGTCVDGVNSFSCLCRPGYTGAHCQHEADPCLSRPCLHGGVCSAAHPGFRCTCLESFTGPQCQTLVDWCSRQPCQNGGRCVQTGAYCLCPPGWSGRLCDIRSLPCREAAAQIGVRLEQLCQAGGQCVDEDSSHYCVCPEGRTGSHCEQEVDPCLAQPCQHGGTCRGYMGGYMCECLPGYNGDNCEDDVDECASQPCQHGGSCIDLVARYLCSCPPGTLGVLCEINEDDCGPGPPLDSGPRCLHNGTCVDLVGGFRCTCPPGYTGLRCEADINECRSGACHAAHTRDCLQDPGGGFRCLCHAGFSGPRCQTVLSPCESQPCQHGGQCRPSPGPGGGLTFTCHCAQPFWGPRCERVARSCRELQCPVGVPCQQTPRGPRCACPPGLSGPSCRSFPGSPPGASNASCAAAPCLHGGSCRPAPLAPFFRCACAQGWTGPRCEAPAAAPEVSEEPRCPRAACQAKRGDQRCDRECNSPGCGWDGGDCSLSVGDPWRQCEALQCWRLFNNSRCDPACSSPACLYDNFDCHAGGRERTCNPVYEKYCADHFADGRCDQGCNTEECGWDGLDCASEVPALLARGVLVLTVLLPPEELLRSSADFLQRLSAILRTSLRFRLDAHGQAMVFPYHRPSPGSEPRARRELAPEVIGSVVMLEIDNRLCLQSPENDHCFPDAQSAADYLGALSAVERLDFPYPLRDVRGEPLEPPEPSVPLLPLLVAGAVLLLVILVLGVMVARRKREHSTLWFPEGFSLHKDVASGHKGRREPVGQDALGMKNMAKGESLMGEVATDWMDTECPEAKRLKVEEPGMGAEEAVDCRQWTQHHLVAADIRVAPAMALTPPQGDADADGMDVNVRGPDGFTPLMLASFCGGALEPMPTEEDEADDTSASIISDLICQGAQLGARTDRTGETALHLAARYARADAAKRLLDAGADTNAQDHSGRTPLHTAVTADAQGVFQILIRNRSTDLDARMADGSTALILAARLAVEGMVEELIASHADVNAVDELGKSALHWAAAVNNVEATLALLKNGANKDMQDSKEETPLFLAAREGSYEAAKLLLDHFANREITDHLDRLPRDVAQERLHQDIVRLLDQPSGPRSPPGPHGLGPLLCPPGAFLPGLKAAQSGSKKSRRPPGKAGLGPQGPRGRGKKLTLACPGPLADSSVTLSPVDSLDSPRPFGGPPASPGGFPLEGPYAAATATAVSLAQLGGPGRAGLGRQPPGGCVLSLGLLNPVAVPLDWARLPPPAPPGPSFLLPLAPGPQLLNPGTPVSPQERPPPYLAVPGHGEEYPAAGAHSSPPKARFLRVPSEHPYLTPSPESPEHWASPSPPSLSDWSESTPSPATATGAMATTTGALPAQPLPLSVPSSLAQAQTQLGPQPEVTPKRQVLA

[10] = probe aEGFR binding to arrayed compounds – biochemical, biotinylated probe, 635/667 nm fluorescence, primary screen (AID 1097); conditions: small-molecule microarray, higher = more signal;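 further: probe is a biotinylated anti-EGFR antibody binding compounds printed on slides; score combines fluorescence near 667 nm and signal to noise of each spot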

SMILES	composite z-score [1]	z-score [2]	z-score [3]	z-score [4]	composite z-score [5]	z-score [6]	composite z-score [7]	composite z-score [8]	composite z-score [9]	composite z-score [10]
CCCC[C@@H]1C[C@H]1[C@@H](NC(=O)c1cccs1)c1ccccc1C(F)(F)F	0.72	0.0064 (inactive)	-1.94 (inactive)	1.08 (inactive)	3.12	-0.0873 (inactive)	0.0864	-0.597	0.168	0.0695
COc1ccc(C#Cc2ccc3c(c2)[C@]2(C(=O)N3)[C@H](c3ccc(O)cc3)N3[C@H](c4ccccc4)[C@H](c4ccccc4)OC(=O)[C@H]3[C@@H]2C(=O)Nc2nc3ccccc3s2)cc1	1.55	1.51 (inactive)	-0.924 (inactive)	-0.221 (inactive)	3.07	1.92 (inactive)	0.334	0.46	1.05	0.484
CCCC=C(CCC)[C@@H](NS(=O)(=O)c1ccc(C(F)(F)F)cc1)c1ccccc1	0.907	1.22 (inactive)	1.46 (inactive)	3.03 (inactive)	1.41	-1.74 (inactive)	0.0749	-0.0917	0.275	-0.0415
C#CCN(Cc1ccccc1Br)[C@H](/C=C/c1ccccc1)[C@@H](O)Cc1ccccc1	-0.384	0.737 (inactive)	-12.7 (active)	1.38 (inactive)	0.98	1.44 (inactive)	0.195	-1.24	-0.623	-0.397
O=C(NCc1ccc(F)cc1)[C@H]1C[C@H]2C(=O)NCC(=O)N2[C@H]1c1ccc(O)cc1	1.55	1.29 (inactive)	1.01 (inactive)	1.56 (inactive)	1.22	0.816 (inactive)	0.372	1.35	0.0831	-0.334
C=CCNC(=O)[C@@H]1[C@H]2C(=O)O[C@H](c3ccccc3)[C@H](c3ccccc3)N2[C@H](c2ccccc2OCCO)[C@@]12C(=O)Nc1ccc(C#CCCO)cc12	1.55	1.31 (inactive)	-1.46 (inactive)	3.43 (inactive)	2.3	-0.372 (inactive)	-0.106	1.23	0.686	-0.165
Cc1cc(C)c(C(O)C2C=CC3C(=O)N(c4ccccc4)C(=O)C3N2Nc2ccccc2F)c(C)c1 (stereo not given)	-0.0446	1.37 (inactive)	1.11 (inactive)	1.77 (inactive)	1.89	-1.31 (inactive)	0.0216	-0.73	-0.0072	0.779
CC(CO)N1C(=O)[C@@H]2[C@H]3C(=O)OCC=C[C@H]3OC23C=CCN(Cn2nnc4ccccc42)C(=O)[C@@H]13 (stereo not given in full)	-0.533	-0.596 (inactive)	-0.225 (inactive)	-0.473 (inactive)	-0.444	-0.333 (inactive)	-0.185	-0.746	-0.652	-0.292
CCOC(=O)C[C@H]1[C@H](OC(=O)Cc2ccc3c(c2)OCO3)[C@@H](NC(=O)c2ccc3ccccc3n2)c2cc(OCCCO)ccc2N1C(=O)c1ccccc1	0.299	0.131 (inactive)	-0.931 (inactive)	0.336 (inactive)	0.604	0.887 (inactive)	0.0209	0.257	0.363	-0.0039
[N-]=[N+]=Nc1ccccc1C[C@@]1(C(=O)N2CCOCC2)N=C(c2ccc(OCCCO)cc2)O[C@@H]1c1ccccc1	1.54	-1.41 (inactive)	-2.77 (inactive)	0.0666 (inactive)	3.38	0.568 (inactive)	0.0946	0.955	1.11	0.778
CCOC(=O)C1=C[C@@H](c2ccccc2)N(S(=O)(=O)c2ccc(C)cc2)[C@H]1c1ccc(OC)cc1	1.24	-1.13 (inactive)	1.29 (inactive)	0.698 (inactive)	2.71	-0.685 (inactive)	0.338	0.221	1.14	0.756
C=CC[C@@H](OC(=O)Nc1ccc(SC)cc1)c1ccc(O)c(F)c1	0.803	-21.2 (active)	-19.9 (active)	-0.545 (inactive)	0.724	1.81 (inactive)	0.0276	0.713	-0.0238	-0.105
CCC1=C2CN(Cc3ccccc3)[C@@H](C(=O)Cc3ccccc3)C2C=CCC1 (stereo not given in full)	-0.279	-0.273 (inactive)	-2.18 (inactive)	-0.728 (inactive)	2.47	0.673 (inactive)	-0.164	0.751	0.841	-0.177
CCOC(=O)C1=C[C@@H](C(C)C)N(S(=O)(=O)c2ccc(C)cc2)[C@H]1c1ccc(C(F)(F)F)cc1	1.35	1.43 (inactive)	1.5 (inactive)	2.08 (inactive)	3.17	-0.961 (inactive)	0.127	0.745	1.05	-0.0122
NC(=O)NCC#Cc1ccc2c(c1)[C@]1(C(=O)N2)[C@H](c2ccccc2OCCO)N2[C@H](c3ccccc3)[C@H](c3ccccc3)OC(=O)[C@H]2[C@@H]1C(=O)NC[C@H](O)c1ccccc1	0.415	1.5 (inactive)	1.32 (inactive)	3.89 (inactive)	1.06	2.36 (inactive)	0.448	-0.0053	-0.112	-0.162
CC[C@@H]1C=C(C(=O)O)[C@H](c2ccccc2)N1S(=O)(=O)c1ccc(C)cc1	0.598	-1.14 (inactive)	0.231 (inactive)	-0.12 (inactive)	2.87	-0.749 (inactive)	0.262	0.103	0.981	0.0638
CCOC(=O)C[C@H]1[C@H](OC(=O)c2cc3ccccc3oc2=O)[C@@H](NC(=O)CC(C)C)c2cc(OCCCO)ccc2N1C(=O)c1ccc2ccccc2n1	1.04	0.475 (inactive)	0.376 (inactive)	0.665 (inactive)	1.09	-0.588 (inactive)	-0.0916	0.746	0.982	0.326
C=CC[C@]1(C(=O)N2CCOCC2)COC(c2ccc(OCCCO)cc2)=N1	1.55	-0.544 (inactive)	-0.243 (inactive)	-1.28 (inactive)	4.02	0.0927 (inactive)	0.0386	0.78	1.09	-0.0828
C=C(COC)/C(=C/C[C@H](OC(=O)c1ccncc1)c1ccccc1OCCO)c1cc(C(=O)OC)ccc1OC	1.44	-0.819 (inactive)	-0.925 (inactive)	-0.498 (inactive)	2.65	0.0572 (inactive)	-0.157	1.23	1.04	0.146
CC1CC/C=C\[C@H]2OC34C=CCN(C(C)(C)C)C(=O)[C@H]3N(CCCCCO)C(=O)[C@@H]4C2C(=O)O1 (stereo not given in full)	-0.187	-0.0244 (inactive)	0.531 (inactive)	-0.615 (inactive)	-0.0626	-0.129 (inactive)	-0.261	-0.673	-0.284	-0.262
CCCCNC(=O)c1ccc(C#CC(C)(C)C)c(OC(C)=O)c1	1.45	0.0582 (inactive)	-5.49 (inactive)	-1 (inactive)	0.503	1.05 (inactive)	-0.159	0.0904	1.1	-0.127
[N-]=[N+]=Nc1ccccc1[C@H]1OC(c2ccc(OCCCO)cc2)=N[C@@]1(Cc1ccccc1)C(=O)NCCN1CCOCC1	1.57	0.0597 (inactive)	-1.75 (inactive)	1.72 (inactive)	3.23	1.06 (inactive)	0.363	1.36	1.05	0.688
CC(C)(C)OC(=O)COc1cccc(C(=O)CCN2CCOCC2)c1	1.34	-0.728 (inactive)	-19.8 (active)	-2.13 (inactive)	0.557	0.328 (inactive)	-0.126	-0.0786	-0.529	-0.0815
CC(C)[Si](C#C[Si](C(C)C)(C(C)C)C(C)C)(O[C@H](c1ccccc1)c1cn(Cc2ccccc2)nn1)C(C)C	1.26	0.242 (inactive)	0.641 (inactive)	0.0108 (inactive)	0.754	0.769 (inactive)	-0.028	0.751	0.361	0.0129
CN(C)C(=O)[C@@]1(Cc2ccccc2)N=C(c2ccc(OCCCO)cc2)O[C@H]1c1ccccc1	0.584	-0.826 (inactive)	-2.23 (inactive)	0.221 (inactive)	3.4	0.982 (inactive)	0.344	-0.642	0.229	0.642
N#Cc1ccc(NN2C(C(O)c3ccc(Br)cc3)C=CC3C(=O)N(c4ccccc4)C(=O)C32)cc1 (stereo not given)	0.751	-1.16 (inactive)	-0.605 (inactive)	0.297 (inactive)	2.99	-1 (inactive)	0.145	-0.146	1.01	0.233
CCOC(=O)[C@@H]1CCCCN1C(=O)C(=O)OC	0.828	0.0293 (inactive)	0.656 (inactive)	-0.131 (inactive)	0.377	0.66 (inactive)	-0.0728	0.415	0.717	-0.133
CC(C)[Si]1(C(C)C)OCc2cc(-c3ccc(-c4ccc(Cl)c(Cl)c4)o3)nc(-c3ccccc3)c21	-0.715	0.0932 (inactive)	-1.39 (inactive)	0.265 (inactive)	-1.75	-0.184 (inactive)	-0.0803	-0.401	-0.444	-0.316
CCCNC(=O)[C@@]1(Sc2ccc(C)cc2)CC(=O)N(C2Cc3ccccc3C2)[C@@H]1c1ccc(CO)cc1I	0.918	-0.452 (inactive)	-1.32 (inactive)	1.21 (inactive)	1.28	0.761 (inactive)	-0.0321	-0.287	-0.0184	-0.126
CN1C(=O)C2C=CC(C(O)c3cccn3C)N(Nc3ccc([N+](=O)[O-])cc3[N+](=O)[O-])C2C1=O (stereo not given)	0.0715	0.82 (inactive)	1.33 (inactive)	0.731 (inactive)	0.711	-0.345 (inactive)	0.269	0.5	-0.266	0.0365
